# Results taken from the supplement of paper PMC11417369.
# Over roughly 25,000 sequences, “ln(normalized median fluorescence intensity)” has its median near 7.1; the highest 2% begin near 10. This excerpt belongs to a sample that is enriched for the highest values.
# System: PfSIP2 AP2 domain 1 (GST-tagged)
# Assay: gcPBM binding intensity (ln(normalized median fluorescence intensity)); higher = stronger DNA binding
# Method in brief: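 Each value is the highest Masliner-normalised natural-log median intensity across replicate spots of either orientation of a probe. The probes were primer-extended double-stranded 36-bp intergenic genomic sequences on an Agilent 4 × 180k array, alongside negative controls, exposed for 1 h to GST-tagged P. falciparum DNA-binding domains expressed in E. coli. Bound protein was picked up with Alexa488 anti-GST antibody and scanned at 488 nm.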
row,Sequence,gcPBM binding intensity (ln)
1,ACTATTTTCTTCAAAACATGCACCACATAAACATAA [TGCATGCA_site200],10.5
2,TTCATTTTATTTTAAGTGCATATTTTTATTTTTTTG,8.27
3,ATTTAAGTAGTACATACACACACATATACAAAAAGA [CACACA_site9317],7.39
4,ATATGTACAAGTTATACACACATGTACAGTTATATA [CACACA_site6706],7.11
5,ATAAAATATATATGCACACACATATATATTTCATAC [CACACA_site3547],7.24
6,TCTATTTTTTATATGGTGCATTGTTCTTATTAATAT [GTGCAC_site9392],10.5
7,TGCACGCACAGACACACACACAACTAAAAAATAATG [CACACA_site7250],7.33
8,GACAATTATATGTAGGTGCATATACAAATTTTTTAA,10.9
9,TGTTTTGTTGTGTATTGTACTAATATAAATATATAA [XGTACX_site1852],7.41
10,ATTAAAGAGAGACATCAACACACATACGTATGTATA [CACACA_site8393],6.94
11,ATTTAAAAGTTGGTAGTGCATTAAAAATAACAAAAA [GTGCAC_site9835],8.96
12,CAAAAGGATAGGCACACACACACACCCATATATATA [CACACA_site2199],7.55
13,AACATATATAAATACACACACATATATATATGAAAT [CACACA_site4312],7.05
14,ATTTTGTGTAGTGATGCATGTTATATATATATTTGA [TGCATGCA_site422],7.33
15,AAAAAAAAAAAATAAAGTACTAAATAATACATTATA [XGTACX_site6203],7.02
16,CACATATACAAAAAGAAATGTTTAGTTGAAAATTAA [CACACA_negctrl_site1407],6.67
17,GCAAATCATGCTATGGTGCATATGTAAGATGAGCAT,10.6
18,TATATATATATAAGTGCACACTGAACCAAGAAAATT [CACACA_site5637],9.97

row,Sequence,gcPBM binding intensity (ln)
1,GTGTTGGGAAAAGGCATGCACTTTTTTTTTTTTTTT,9.34
2,TAATATAAATGAAAGGTGCTTTTGCTTTCTTTTTTT,7.08
3,TTAAAATGAAGAAGTGCACACATATATATATTTATA [CACACA_site8063],10.4
4,TAATTATGCCAACACACACACACACCCAACTAAAAA [CACACA_site8823],7.32
5,TTTTTGTAAAATAAACGTACAAAACAATTGTTCATT [XGTACX_site6537],6.94
6,TGATATTATTATAAGGTGCTTAAAAATAAAGATAAT [GTGCAC_site9539],7.78
7,TATATATATTTTTGTGTGCACTATAATATGAAAATA,10.8
8,TATTTTTTATATTTATTTATTTAAAGGAGCTTTTCT [GTGCAC_negctrl_site293],6.67
9,TAATGATAAATACATACACACAAAAAATAATATATA [CACACA_site2576],6.85
10,ATACAGTTGCATATGGTGCACGAATAATACACCTAT,11.3
11,AGAATGAAATAATATACACACAAAGGAAAAATGTAA [CACACA_site3911],6.76
12,ATTTTTTTCTTAGGAGTGCACTTATATTTATTTTAT,11.2
13,AATGACTACATAATAGTGCAATATTAAAGAAAATTA,8.55
14,TATATACACATTTTTATACACACTTGTTTTATAAAA [CACACA_site8139],7.16
15,TTTTTTTTTTTGTGAGTGCACGTATGAAGAGAAAAA,10.8
16,AAAGAATTTGCATATACACACAAAAAAATAAATACA [CACACA_site4373],7.03
17,CATAATATATATTGAGCATGCTACTATTGTTAGAAA [TGCATGCA_site740],6.93
18,AATGTACACGCACCCACACACAAACAAATATAAATA [CACACA_site7319],10.3
